This is a sample that favours compounds with a hit; in the whole collection about 7.2% have one here.
VLA-4 inh: inhibition in human VLA-4 binding assay, primary screen, VLA-4 allosteric modulator project, MLPCN library, flow cytometry, VLA-4 expressing cells; hit rate 0.2% among 330,000; Integrin alpha-4 (Homo sapiens), P13612; ligand binding flow cytometry; AID 2557, 2010; inhibition, % (about 7 µM as worked out from the volumes in the protocol); in the data active = inhibition above about 50%
Bfl-1 A1 inh: caspase 3/7 activation in MEF A1-2A-BIM cells, primary screen, A1 inhibitor project, cell-based, luminescence, HTS. Caspase-Glo 3/7 luminescence, 3 h; percent of clofoctol response, vehicle zero. caspase activation, % (test concentration not listed). hit rate 0.066% among 330,000. AID 2462, 2010;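 active = over half of replicate activation scores above 10%, or exactly half above 10 with the replicate mean above 10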
ALR inh: inhibitors of human ALR sulfhydryl oxidase, primary screen, biochemical, H2O2 detection, HRP-luminol luminescence, single point. FAD-linked sulfhydryl oxidase ALR (Homo sapiens), P55789. purified ALR, DTT oxidation. inhibition, % (test concentration not listed). hit rate 3.8% among 290,000. AID 485317, 2010;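 active = mean replicate inhibition above about 79%, with every replicate also reaching it, limit read from the data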
SUMO Mot1 rescue: yeast Mot1-301 growth rescue at high temperature, primary screen, SUMOylation pathway inhibitor project, S. cerevisiae, ATP luminescence, 38.5C. S. cerevisiae Mot1-301 growth rescue; percent above DMSO median, 100 means doubled. hit rate 1% among 320,000. growth rescue, % at 18.8 µM;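 active = every valid replicate shows activation above 250% relative to neutral control wells; inactive = the rest, any valid replicate at or below 250%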;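 also: OY570 slx delta 5 strain wells were the positive control but not used for scaling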
AHR act: AHR activators, primary screen, cell-based, luminescence, luciferase reporter, human. Aryl hydrocarbon receptor (Homo sapiens), P35869. AHR-responsive luciferase reporter cells. activation, % at 5 µM. hit rate 2.5% among 320,000; in the data active = activation above about 47%;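 also: 0% = vehicle wells and 100% = reference agonist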
Efflux pump inh: inhibitors of Candida efflux pumps in yeast, primary screen, S. cerevisiae, Nile Red, multiplex | hit rate 0.44% among 330,000 | inhibition, % at 10 µM | S. cerevisiae Candida pump triplex;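 active = plate passing quality check with inhibition over a set limit, or well fluorescence over plate mean plus 4 SD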;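 also: Nile Red retained in pooled yeast measured as flow cytometry median fluorescence; 0% = buffer negative control and 100% = Enniatin B positive control; higher means more Nile Red kept so more efflux inhibition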
AHR act cf: AHR activators, confirmation, cell-based, luminescence, luciferase reporter, human; shares compounds with AHR act; activation, % at 9 µM; hit rate 87% among 2,300; human cells, AHR-responsive luciferase reporter; AID 2845, 2010; in the data active = activation above about 49%;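 also: HepG2 hepatoma cells carrying a DRE-driven firefly luciferase reporter; 0% = vehicle wells and 100% = reference agonist wells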
PXR counter: human PXR activators, counter-screen for AHR activator project, cell-based, luciferase luminescence; hit rate 88% among 2,300; cell-based PXR reporter; activation, % at 11.6 µM; shares compounds with AHR act; in the data active = activation above about 11%;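 also: human hepatoma DPX-2 cells expressing full-length human PXR; 0% = DMSO and 100% = reference agonist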
Target sequence (O75469 whole entry, looked up): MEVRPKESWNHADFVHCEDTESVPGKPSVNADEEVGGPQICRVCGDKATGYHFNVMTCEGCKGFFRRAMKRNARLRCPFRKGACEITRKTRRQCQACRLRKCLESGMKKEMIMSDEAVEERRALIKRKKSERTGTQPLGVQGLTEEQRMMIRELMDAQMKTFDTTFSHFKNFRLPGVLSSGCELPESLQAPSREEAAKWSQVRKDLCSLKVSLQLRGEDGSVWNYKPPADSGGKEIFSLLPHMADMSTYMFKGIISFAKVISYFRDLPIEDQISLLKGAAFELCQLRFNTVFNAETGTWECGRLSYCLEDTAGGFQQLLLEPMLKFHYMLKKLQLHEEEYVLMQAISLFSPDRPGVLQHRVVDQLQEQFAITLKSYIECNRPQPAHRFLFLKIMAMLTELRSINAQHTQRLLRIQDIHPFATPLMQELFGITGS
An asterisk follows results filed as active; · = no result shown.

SMILES	VLA-4 inh	Bfl-1 A1 inh	ALR inh	SUMO Mot1 rescue	AHR act	Efflux pump inh	AHR act cf	PXR counter
C=CCS/C(N)=N\N=C\c1cc(Br)cc([N+](=O)[O-])c1O	4	-2	-4	-9	45	0	·	·
CN(C(=O)COc1ccccc1C(=O)NCCc1ccccc1)c1ccccc1	23	0	-6	-11	-3	0	·	·
Cc1cc(C)nc(NC(=O)c2cc(-c3ccc4c(c3)OCO4)nc3ccccc23)c1	-14	2	-6	-12	89*	0	78*	44*
O=[N+]([O-])c1ccc(C2=CSC3=NCCN23)cc1	0	0	34	-19	1	0	·	·
O=C(NC(=O)c1ccc(Cl)cc1)Nc1ccc(-c2cnco2)cc1	5	0	·	0	4	0	·	·
COc1cccc(/C=N/NC(=O)c2ccc3nc[nH]c3c2)c1O	-4	0	38	53	7	0	·	·
O=C(Nc1cc(Cl)ccc1-n1cncn1)c1cccs1	4	-1	-2	-17	84*	0	116*	20*
O=C(CSc1nnnn1C1CC1)N1CCN(c2cccc(Cl)c2)CC1	18	-1	-4	8	-1	0	·	·
CNC(=O)c1cc2c(-c3ccccc3)nn(C)c2s1	-6	0	-13	11	99*	0	114*	24*
O=C1CN(C(=O)CNCc2ccccc2Cl)c2ccccc2N1	5	0	6	15	88*	0	61*	39*
CCN1CCN(c2ncnc3sc(C(=O)Nc4ccccc4F)c(C)c23)CC1	18	-1	·	15	128*	0	75*	23*
COc1cccc(-n2cc(-c3ccc(F)cc3)[nH]c2=S)c1	-9	0	51	-8	108*	0	12	52*
O=c1nc2sc3ccccc3n2c(=O)n1-c1cccc(Cl)c1	-3	0	-2	-9	81*	0	115*	33*
Cc1cc(C)c(C)c(OCCn2ccnc2)c1	1	0	-10	-3	90*	0	54*	14*
CCCOc1ccc(CNC(=S)NCc2ccc(OC(C)C)cc2)cc1	1	-1	·	33	2	0	·	·
CCOc1ccc(N=NC2C(=O)N(C(N)=S)N=C2C)cc1 (centres undefined)	-8	-9	43	-4	118*	0	124*	22*
Cc1cc(C)n(C(=O)C(C)N2C(=O)c3ccccc3C2=O)n1 (centres undefined)	2	0	-3	-7	-1	0	·	·
O=C(CSc1nc2ccccc2c2nc3ccccc3n12)NCc1ccco1	-1	-1	36	-5	80*	0	50*	48*
COc1ccc(Br)cc1CNC(=O)CCNC(=O)Cn1ccc2ccccc2c1=O	6	1	·	-5	3	0	·	·
CCc1cc(=O)oc2c(C)c(OC(C)C(=O)NCCCn3ccnc3)ccc12 (centres undefined)	-2	0	-2	-3	5	0	·	·
Cc1nnc(SCC(=O)NCC(=O)Nc2ccc(F)c(F)c2F)n1N	0	1	-13	-17	0	0	·	·
CC(C)CCNC(=O)c1nn(Cc2ccccc2)c(=O)c2ccccc12	-3	0	-3	-10	0	0	·	·
COc1cccc(Nc2nnc(SCC(=O)Nc3sccc3C(N)=O)s2)c1	0	0	2	12	24	0	·	·
Cc1csc(N/N=C/c2ccccc2F)n1	16	-4	12	288	41	0	·	·
Clc1cc(Cl)c2nc(N3CCCC3)sc2c1	9	-3	55	17	88*	0	95*	28*
SMILES	VLA-4 inh	Bfl-1 A1 inh	ALR inh	SUMO Mot1 rescue	AHR act	Efflux pump inh	AHR act cf	PXR counter
O=C(Nc1cccc(Cl)c1)Nn1cnnc1	6	1	8	-5	1	1	·	·
COn1c(-c2ccc(Cl)cc2)nc2ccc(Cl)cc21	12	-2	-5	·	30	0	·	·
O=C(COC(=O)COc1ccccc1)Nc1ccc(S(=O)(=O)N2CCOCC2)cc1	11	0	-17	14	0	0	·	·
O=C(Nc1ccc(Cl)cc1F)c1ccc2c(c1)C(=O)N(Cc1ccncc1)C2=O	-1	1	-3	24	99*	0	94*	11*
Cc1ccc(/C=N/Nc2ncnc3nc[nH]c23)cc1	5	-6	65	3	115*	0	104*	84*
CCCn1c(SCC(=O)Nc2ccc(OC)cc2)nnc1-c1ccncc1	-4	0	-11	2	-8	0	·	·
O=C(NN1CCOCC1)c1cccc(COc2cccc(Br)c2)c1	13	2	-6	20	5	0	·	·
COc1ccc(S(=O)(=O)NC(CC(=O)NCCc2ccc(OC)c(OC)c2)c2ccco2)cc1 (centres undefined)	2	0	·	-18	2	0	·	·
Cc1cc(C)nc(NS(=O)(=O)c2ccc(NC(=O)COc3ccccc3F)cc2)n1	-3	-2	52	-4	0	0	·	·
COc1ccccc1-c1nc(C#N)c(N2CCCCCC2)o1	2	0	4	-2	83*	1	79*	108*
Clc1ccccc1N=C1NN=C(c2cccs2)CS1	-21	-11	20	-2	139*	0	130*	36*
COC(=O)c1c(NC(=O)COc2ccc(Cl)cc2)sc2c1CC(C)(C)NC2(C)C	-98	0	-18	7	-1	0	·	·
Cc1ccc(CN2CCSc3ccc(C(=O)N4CCN(c5ncccn5)CC4)cc32)cc1	-3	0	6	8	-1	0	·	·
O=C1NC2=C(CCc3ccccc32)C(c2ccccc2)N1 (centres undefined)	-21	1	18	-13	82*	0	14	22*
CCCOC(=O)C1=C(C)OC23OC(N)=C(C#N)C12C(=O)c1ccccc13 (centres undefined)	6	-1	2	20	6	0	·	·
CCOc1ncccc1C(=O)Nc1ccc2c(c1)OCO2	2	-1	-3	-15	110*	0	130*	32*
COc1ccccc1NC(=O)CCCCCN1C(=O)c2cccc3cccc(c23)C1=O	-6	-1	2	9	85*	0	-3	56*

Source: PubChem BioAssay
